From PubChem BioAssay (NCI)
This is part of a sample that, as a whole, favours compounds with a hit. Of some 79,000 tested, about 15% had one in any assay. A number with no mark means an inactive call. Activity calls are given as the source filed them. No stated cut-off is given here; in the data, active means growth inhibition above about 70%; inactive means the rest.

experiment: NCI Yeast Anticancer Drug Screen. Data for the mlh1 rad18 strain (AID 175); conditions: S. cerevisiae mlh1 rad18 strain growth inhibition; at 50.0 µM (retest, dose inferred, filed as 5.0); stronger effect = higher value
Procedure, shortened: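 Genetically defined yeast (DNA repair-deficient) exposed to compounds; growth inhibition determined relative to vehicle.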

SMILES	growth inhibition
Cc1cc2c(Br)cc(Br)c(O)c2nc1C(=O)c1ccccc1	33%
N=C1c2ccccc2-c2ccccc21	21%
COc1ccc(-c2cn(-c3ccccc3)c3ncnc(N)c23)cc1	14%
Nc1ccc(N=Nc2ccccc2)c2ccccc12	98% (active)
CS(=O)(=O)C(=Cc1ccccc1Cl)S(C)(=O)=O	62%
O=C1c2ccccc2C(=O)c2sc(Nc3cc(Cl)ccc3Cl)nc21	98% (active)
COC1=CC(=O)c2c(O)c3c(c(O)c2C1=O)C=C(C)OC3O (stereo not drawn)	52%
NC(=S)N/N=C1\NC(=O)/C(=C/c2ccc3c(c2)OCO3)S1	18%
CCN(CC)P(=S)(c1ccccc1CCP(=S)(c1ccccc1)c1ccccc1)N(CC)CC	32%
CCC(=O)Oc1c(Cl)cc(Cl)c(Cl)c1Cl	90% (active)
CCOC(=O)C(C)(C)C	16%
COC1=CC(=O)c2ncccc2C1=O	93% (active)
O=C1CCSC(=S)N1c1ccccc1C(F)(F)F	99% (active)
O=C1c2cccc(NCCNCCO)c2C(=O)c2cccc(NCCNCCO)c21	15%
CCOc1cc2c(cc1O)CC[C@@H]1[C@@H]2CC[C@]2(C)[C@@H](O)CC[C@@H]12	42%
S=C(N/N=C/c1ccccn1)N1CC2CCC(CC2)C1	99% (active)
COc1ccc(Nc2nc3ccccc3s2)cc1	15%
O=C(OCC1OC(OCC(OC(=O)c2ccccc2)C(OC(=O)c2ccccc2)C(OC(=O)c2ccccc2)c2cnn(-c3ccccc3)n2)C(OC(=O)c2ccccc2)C(OC(=O)c2ccccc2)C1OC(=O)c1ccccc1)c1ccccc1 (stereo not drawn)	-10%
O=C(CBr)Nc1ccc(Cc2ccc(NC(=O)CBr)cc2)cc1	1%
CCOC(=O)Sc1nc2ccccc2[nH]1	7%

SMILES	growth inhibition
C=C1OC(=O)C(=O)N1CC(=O)O	-119%
Nc1ncnc2c1ncn2C1OCC(O)C1O (stereo not drawn)	86% (active)
CCOC(=O)C(Cc1cc(I)c(Oc2ccc(OC)cc2)c(I)c1)NC(C)=O (stereo not drawn)	95% (active)
BrCc1ccc([Si](c2ccccc2)(c2ccccc2)c2ccc(CBr)cc2)cc1	-30%
O=C1OC(C2OC(=O)C(=O)C2C(=O)c2ccc(Cl)cc2)C(C(=O)c2ccc(Cl)cc2)C1=O (stereo not drawn)	85% (active)
Cc1ccc2c(c1)NC(=O)C(N=[N+]=[N-])(c1ccccc1)C2=O (stereo not drawn)	98% (active)
NC(=O)C1CCCN1C(=O)C1CCCN(Cc2cc(CN3CCCC(C(=O)N4CCCC4C(N)=O)C3)cc(CN3CCCC(C(=O)N4CCCC4C(N)=O)C3)c2)C1 (stereo not drawn)	-1%
CCCCN(CCCC)CC(O)Cc1cc2ccccc2c2ccccc12 (stereo not drawn)	91% (active)
CN(/N=C\c1cccc([N+](=O)[O-])c1)C(c1cccc([N+](=O)[O-])c1)N(C)/N=C/c1cccc([N+](=O)[O-])c1 (stereo not drawn)	40%
O=C(CCl)NC(=O)N(/N=C/c1ccco1)c1ccccc1	68%
CC1CCN(CCCOC(=O)c2ccccc2)CC1	74% (active)
COC(=O)C1=C(C(=O)OC)C2C(C)=CC(C)=CN2C(C(=O)OC)=C1C(=O)OC (stereo not drawn)	-4%
CO/N=C/c1ccc([N+](=O)[O-])s1	94% (active)
N/C(=N\N=C/c1ccc(O)c(O)c1O)NO	7%
CC1=C[P+](c2ccccc2)(c2ccccc2)C=C(c2ccccc2)O1	93% (active)
CC(C)SC(=S)Nc1ccc(Cl)c([N+](=O)[O-])c1	99% (active)
Nc1ccc2oc(=O)c3ccccc3c2c1	94% (active)
CCCCCSc1nc2ncnc(N)c2[nH]1	8%
CC(C)Cn1cnc2c(SCc3cccc(F)c3)nc(N)nc21	45%

same assay, conditions: S. cerevisiae mlh1 rad18 strain growth inhibition; at 50.0 µM; stronger effect = higher value

SMILES	growth inhibition
Cc1cc2c(Br)cc(Br)c(O)c2nc1C(=O)c1ccccc1	21.8%
N=C1c2ccccc2-c2ccccc21	26.8%
COc1ccc(-c2cn(-c3ccccc3)c3ncnc(N)c23)cc1	17.6%
Nc1ccc(N=Nc2ccccc2)c2ccccc12	97.6% (active)
CS(=O)(=O)C(=Cc1ccccc1Cl)S(C)(=O)=O	-28.1%
O=C1c2ccccc2C(=O)c2sc(Nc3cc(Cl)ccc3Cl)nc21	90.5% (active)
COC1=CC(=O)c2c(O)c3c(c(O)c2C1=O)C=C(C)OC3O (stereo not drawn)	89.3% (active)
NC(=S)N/N=C1\NC(=O)/C(=C/c2ccc3c(c2)OCO3)S1	-14%
CCN(CC)P(=S)(c1ccccc1CCP(=S)(c1ccccc1)c1ccccc1)N(CC)CC	97.1% (active)
CCC(=O)Oc1c(Cl)cc(Cl)c(Cl)c1Cl	74.3% (active)
CCOC(=O)C(C)(C)C	23.3%
COC1=CC(=O)c2ncccc2C1=O	95.1% (active)
O=C1CCSC(=S)N1c1ccccc1C(F)(F)F	99.3% (active)
O=C1c2cccc(NCCNCCO)c2C(=O)c2cccc(NCCNCCO)c21	8.2%
CCOc1cc2c(cc1O)CC[C@@H]1[C@@H]2CC[C@]2(C)[C@@H](O)CC[C@@H]12	40.8%
S=C(N/N=C/c1ccccn1)N1CC2CCC(CC2)C1	89.7% (active)
COc1ccc(Nc2nc3ccccc3s2)cc1	58.7%
O=C(OCC1OC(OCC(OC(=O)c2ccccc2)C(OC(=O)c2ccccc2)C(OC(=O)c2ccccc2)c2cnn(-c3ccccc3)n2)C(OC(=O)c2ccccc2)C(OC(=O)c2ccccc2)C1OC(=O)c1ccccc1)c1ccccc1 (stereo not drawn)	97.7% (active)
O=C(CBr)Nc1ccc(Cc2ccc(NC(=O)CBr)cc2)cc1	97.2% (active)
CCOC(=O)Sc1nc2ccccc2[nH]1	29.4%

SMILES	growth inhibition
C=C1OC(=O)C(=O)N1CC(=O)O	4.05%
Nc1ncnc2c1ncn2C1OCC(O)C1O (stereo not drawn)	82.2% (active)
CCOC(=O)C(Cc1cc(I)c(Oc2ccc(OC)cc2)c(I)c1)NC(C)=O (stereo not drawn)	87.8% (active)
BrCc1ccc([Si](c2ccccc2)(c2ccccc2)c2ccc(CBr)cc2)cc1	53.5%
O=C1OC(C2OC(=O)C(=O)C2C(=O)c2ccc(Cl)cc2)C(C(=O)c2ccc(Cl)cc2)C1=O (stereo not drawn)	76.7% (active)
Cc1ccc2c(c1)NC(=O)C(N=[N+]=[N-])(c1ccccc1)C2=O (stereo not drawn)	70.4% (active)
NC(=O)C1CCCN1C(=O)C1CCCN(Cc2cc(CN3CCCC(C(=O)N4CCCC4C(N)=O)C3)cc(CN3CCCC(C(=O)N4CCCC4C(N)=O)C3)c2)C1 (stereo not drawn)	28.6%
CCCCN(CCCC)CC(O)Cc1cc2ccccc2c2ccccc12 (stereo not drawn)	98.4% (active)
CN(/N=C\c1cccc([N+](=O)[O-])c1)C(c1cccc([N+](=O)[O-])c1)N(C)/N=C/c1cccc([N+](=O)[O-])c1 (stereo not drawn)	40.6%
O=C(CCl)NC(=O)N(/N=C/c1ccco1)c1ccccc1	58%
CC1CCN(CCCOC(=O)c2ccccc2)CC1	55%
COC(=O)C1=C(C(=O)OC)C2C(C)=CC(C)=CN2C(C(=O)OC)=C1C(=O)OC (stereo not drawn)	25.4%
CO/N=C/c1ccc([N+](=O)[O-])s1	75.5% (active)
N/C(=N\N=C/c1ccc(O)c(O)c1O)NO	64.7%
CC1=C[P+](c2ccccc2)(c2ccccc2)C=C(c2ccccc2)O1	89% (active)
CC(C)SC(=S)Nc1ccc(Cl)c([N+](=O)[O-])c1	99.4% (active)
Nc1ccc2oc(=O)c3ccccc3c2c1	86.8% (active)
CCCCCSc1nc2ncnc(N)c2[nH]1	-14.5%
CC(C)Cn1cnc2c(SCc3cccc(F)c3)nc(N)nc21	37%
